A short description of experiment [1]: NCI Yeast Anticancer Drug Screen. Data for the rad50 strain (AID 155).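 Note: 0% = growth of vehicle-only cultures of the same strain.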 Conditions: S. cerevisiae rad50 strain growth inhibition; at 50.0 µM; stronger effect = higher value. The method, boiled down:
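Cells are treated with compound, grown, and their growth is then scored against vehicle-only cultures of the same repair-deficient yeast strain.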

The nature of experiment [2]: NCI Yeast Anticancer Drug Screen. Data for the mec2-1 strain (AID 157). Conditions: S. cerevisiae mec2-1 strain, at 50.0 µM, stronger effect = higher value. The method, boiled down:
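Each compound was tested on mec2-1 yeast, a strain altered in DNA damage repair or cell cycle control. Growth inhibition is reported relative to vehicle.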

Experiment [3] in a line: NCI Yeast Anticancer Drug Screen. Data for the sgs1 mgt1 strain (AID 161).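 Note: 0% = growth of cultures given vehicle only.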 Particulars: S. cerevisiae sgs1 mgt1 strain, at 50.0 µM, stronger effect = higher value. The method, boiled down:
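Inhibition of yeast growth, normalised to vehicle-treated controls, is reported for a strain bearing genetic alterations in DNA damage repair.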

Experiment [4] can be described thus: NCI Yeast Anticancer Drug Screen. Data for the cln2 rad14 strain (AID 165).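 Note: 0% = growth equal to vehicle treated cultures.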 Conditions: S. cerevisiae cln2 rad14 strain, at 50.0 µM, stronger effect = higher value. The procedure, abridged: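 Test compounds were added to cln2 rad14 yeast cultures; inhibition of growth was then determined by comparison with vehicle treatment.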
A short description of experiment [5]: NCI Yeast Anticancer Drug Screen. Data for the bub3 strain (AID 167). Particulars: S. cerevisiae bub3 mutant strain, at 50.0 µM, stronger effect = higher value. The method, boiled down:
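Part of a panel of yeast mutants defective in DNA damage repair or cell cycle regulation. Each strain is grown with compound, and inhibition is calculated relative to solvent-treated cultures.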

Experiment [6] can be described thus: NCI Yeast Anticancer Drug Screen. Data for the mlh1 rad18 strain (AID 175). Particulars: S. cerevisiae mlh1 rad18 strain growth inhibition; at 50.0 µM; stronger effect = higher value. The method, boiled down: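 Inhibition values reflect reduced growth of mutant yeast versus vehicle-treated controls following compound exposure; the mutations affect DNA damage repair.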

20 compounds from PubChem BioAssay (NCI) can be followed below.

The structures appear in SMILES notation. About 79,000 compounds went through this panel and 15% of them were active in at least one assay; those are over-represented in the sample as a whole. Values without a mark were called inactive. Calls of active or inactive are those of the source. Cut-off read from the data, not from the text of the source: active = growth inhibition above about 70%; inactive = the rest.

On to `C1CCCNCCNCCNCC1`, for which the growth inhibition in experiment [1] is -4.4%; in experiment [2], -17.1%; in experiment [3], -18.9%; in experiment [4], 16.1%; in experiment [5], -20.8%; in experiment [6], 19.1%.

Take `CC1(CCOCc2ccccc2)NC(=O)NC1=O` (stereo not given): the growth inhibition is -32.2% in experiment [1]; -8.4% in experiment [2]; -44.4% in experiment [3]; -33% in experiment [4]; -13.2% in experiment [5]; -19.9% in experiment [6].

Take `c1ccc(C(=C2CCCCCCCCCCCCC2)c2ccccc2)cc1`: the growth inhibition in experiment [1] is -25.2%; in experiment [2], 2.9%; in experiment [3], -2.9%; in experiment [4] it was -2%; in experiment [5] it was 25%; in experiment [6] it was -24%.

For the compound `CCOc1ccc(OCC)c2c1C(=O)c1ccccc1C2=O`, the growth inhibition in experiment [1] is -6.8%; in experiment [2], 15.3%; in experiment [3], 1.15%; in experiment [4], -1.3%; in experiment [5], 9.15%; in experiment [6] it was -5.8%.

Turning to `Cc1cccc(C(=O)N(C)C)c1`, the growth inhibition was -0.7% in experiment [1]; 1.75% in experiment [2]; -6.4% in experiment [3]; -17.8% in experiment [4]; 4% in experiment [5]; 3.75% in experiment [6].

Regarding `CCCCCCCCCCCCCCCC[N+](C)(C)Cc1ccccc1`, the growth inhibition in experiment [1] is 99.2% (active); in experiment [2], 99% (active); in experiment [3], 99.3% (active); in experiment [4], 99% (active); in experiment [5], 98.8% (active); in experiment [6], 98.9% (active).

In the case of `CC1(SCC(N)C(=O)O)CC(=O)NC1=O` (stereo not given), the growth inhibition was -40.5% in experiment [1]; -33.1% in experiment [2]; -64.5% in experiment [3]; -36.8% in experiment [4]; -39.2% in experiment [5]; -40.1% in experiment [6].

As to `Cc1ccc(S(=O)(=O)N2CCN(S(=O)(=O)c3ccc(C)cc3)COC2)cc1`, the growth inhibition was -1.1% in experiment [1]; -0.4% in experiment [2]; -5.15% in experiment [3]; -3.85% in experiment [4]; -1.6% in experiment [5]; -9.85% in experiment [6].

Consider `O=C1N=C2SCCCN2C1(c1ccccc1)c1ccccc1`, for which the growth inhibition in experiment [1] was 4.2%; in experiment [2], 21.2%; in experiment [3], -3.4%; in experiment [4] it was -7%; in experiment [5], 0%; in experiment [6], 6.9%.

On to `NC(=O)N/N=C/c1ccc(O)cc1`, for which the growth inhibition in experiment [1] was 5.15%; in experiment [2], -1.15%; in experiment [3] it was 1%; in experiment [4], -11.1%; in experiment [5], -3.85%; in experiment [6], -1.5%.

Consider `CCOC(=O)C1=C(C)Oc2cc3c(cc2C1c1cc(OC)c(O)c(OC)c1)OCO3` (stereo not given), for which the growth inhibition in experiment [1] was 33.8%; in experiment [2], 1.65%; in experiment [3] it was 38.5%; in experiment [4], 9.75%; in experiment [5] it was 27.4%; in experiment [6] it was 50.5%.

On to `CCC(=O)c1ccc(O)c(C)c1`, for which the growth inhibition in experiment [1] is 4.85%; in experiment [2], -2.9%; in experiment [3] it was 0.2%; in experiment [4], -2.6%; in experiment [5], 37.7%; in experiment [6], 2.45%.

As for `N#C/C(=C(/N)N1CCOCC1)N1CCOCC1`, the growth inhibition is -18.4% in experiment [1]; -8.95% in experiment [2]; -9.15% in experiment [3]; -13.6% in experiment [4]; 16.1% in experiment [5]; -4.2% in experiment [6].

In the case of `Clc1ccc(Cc2ccc(Br)cc2)cc1`, the growth inhibition was 43.6% in experiment [1]; -10.3% in experiment [2]; 38.5% in experiment [3]; 2.45% in experiment [4]; 49% in experiment [5]; 13.2% in experiment [6].

Consider `CC12CC1CCCC2OC(=O)c1cc([N+](=O)[O-])cc([N+](=O)[O-])c1` (stereo not given), for which the growth inhibition in experiment [1] is 4.75%; in experiment [2] it was 2.15%; in experiment [3] it was -5.7%; in experiment [4], -12.7%; in experiment [5] it was -7.65%; in experiment [6], -0.15%.

As for `COC(=O)[C@]1(C)CCC[C@@]2(C)C1CC[C@@]13C=C(C(C)C)[C@@H](CC1=O)CC23` (stereo not given in full), the growth inhibition in experiment [1] is 10.7%; in experiment [2] it was 4.7%; in experiment [3], -1.7%; in experiment [4], 32.7%; in experiment [5], 26.4%; in experiment [6], 19.1%.

In the case of `Brc1ccc(CN(Cc2ccccc2)Cc2ccccc2)cc1`, the growth inhibition in experiment [1] was -13.3%; in experiment [2], -8.3%; in experiment [3], 1.55%; in experiment [4] it was -10.4%; in experiment [5] it was 10.7%; in experiment [6], 4.75%.

For `O=C(O)C1C2CC(C(Br)C2Br)C1C(=O)O` (stereo not given), the growth inhibition is -6.55% in experiment [1]; 0.75% in experiment [2]; -21.7% in experiment [3]; 9.9% in experiment [4]; -5.85% in experiment [5]; -12.2% in experiment [6].

For `COC(=O)C12CC3CC(CC(C(=O)O)(C3)C1)C2`, the growth inhibition was -10.2% in experiment [1]; -7.95% in experiment [2]; -4.8% in experiment [3]; -3.2% in experiment [4]; -1.65% in experiment [5]; -14.8% in experiment [6].

Regarding `CCOC(=O)C1S(=O)(=O)OCCOS1(=O)=O`, the growth inhibition in experiment [1] was -19.2%; in experiment [2] it was -26.6%; in experiment [3], -7.45%; in experiment [4], 0.75%; in experiment [5], -14.8%; in experiment [6] it was -27.8%.
